This note sets out measurements from PubChem BioAssay AID624483 (NMMLSC, 2012).

In all, about 360,000 compounds went through this assay and about 11,000 (3.1%) were called active. Inconclusive results (about 2%) are left out. This excerpt belongs to a sample that is enriched for actives. Unmarked numbers belong to inactive results. Rule as the data show it: active = fluorescence intensity above about 16000; inconclusive = no clear call, values can overlap the other calls; inactive = below that.

A short description of the assay: counter-screen for toxin protease inhibitors: compound fluorescence, primary screen, artefact control for toxin protease inhibitor project, biochemical, multiplex microsphere, HTS (AID 624483). To be noted: compound autofluorescence counterscreen, microsphere flow cytometry; active compounds read high. (In general: A counterscreen serves to expose hits that act by an unwanted route or on another target.)
Take `COc1ccccc1CN1CCCC(N2CCN(c3ccc(F)cc3)CC2)C1` (stereo unspecified): the fluorescence intensity is 4030.

With `CN1CCCN(S(=O)(=O)c2ccc3c(c2)OCCO3)CC1`, the fluorescence intensity is 22400 (active).

With `Cc1nnc(SCC(=O)Nc2ccc(S(=O)(=O)Nc3ccc(Cl)nn3)cc2)s1`, the fluorescence intensity was 5340.

`CCOC(=O)N1CCC(NC(=O)C(C)n2c3ccccc3c3cnn(C)c(=O)c32)CC1` (stereo unspecified): the fluorescence intensity is 3150.

On to `COCCNC(=O)c1ccc2nc(Cc3ccc(OC)c(OC)c3)oc2c1`, for which the fluorescence intensity was 4160.

`O=C(NCc1cccnc1)c1cc(C2CCCN(C(=O)CCCc3ccccc3)C2)on1` (stereo unspecified): the fluorescence intensity was 3480.

Regarding `COc1ccc(OC)c(CNC(=O)C2CCCN(c3nc4ccccc4o3)C2)c1` (stereo unspecified), the fluorescence intensity is 15800.

For `CC12c3ccccc3C(c3ccccc31)C1C(=O)N(Cc3cccnc3)C(=O)C12` (stereo unspecified), the fluorescence intensity is 10400.

As to `O=C1CN(C(=O)COC(=O)/C=C/c2ccc(F)cc2)c2ccccc2N1`, the fluorescence intensity was 2990.

For `CCOC(=O)N1CCN(C(=O)c2cn(C)c3ccc(S(=O)(=O)N4CCCC4)cc3c2=O)CC1`, the fluorescence intensity was 19900 (active).

In the case of `CCC(C)(C)c1ccc(Oc2ccc(NC(=O)COC(=O)C3=COCCO3)cc2)cc1`, the fluorescence intensity was 21300 (active).

Take `Fc1ccc(/C=N/n2c(COc3ccccc3)n[nH]c2=S)cc1`: the fluorescence intensity is 3650.

Turning to `CCc1cccc2c(=O)c(C(=O)NCCCOC)c[nH]c12`, the fluorescence intensity is 4150.

Turning to `Cc1ccc2oc(C(=O)N3CCN(C)C[C@@H]3C(C)C)c(C)c2c1`, the fluorescence intensity is 3260.

As for `CCOC(=O)C1CCN(C(=O)Nc2cccc(OC)c2)CC1`, the fluorescence intensity was 3130.

As to `COc1ccc(-n2cnnc2SCC(=O)Nc2cccc(S(N)(=O)=O)c2)cc1`, the fluorescence intensity was 5460.

With `O/N=C(\C[n+]1ccccc1)c1ccc(Br)cc1`, the fluorescence intensity was 3050.

With `NC(=O)C1CCN(CC(O)CSc2ccc(F)cc2)CC1` (stereo unspecified), the fluorescence intensity was 3520.

On to `Cc1ccc(COc2ccc(/C=N/NC(=O)CN3CCCCC3)cc2)cc1`, for which the fluorescence intensity was 3530.

Take `CCOC(=O)C1=C(C)NC(C)=C(C(=O)OCC)C1C1=COCCO1`: the fluorescence intensity is 5040.

As to `CCOc1ccccc1N=C1NC(=O)CS1`, the fluorescence intensity was 23300 (active).

Take `Cn1c(=O)c2c(nc(Br)n2CCSc2nc3ccccc3o2)n(C)c1=O`: the fluorescence intensity is 20900 (active).

For the molecule `COc1ccccc1C(=O)C(O)c1ccccc1OC` (stereo unspecified), the fluorescence intensity was 20300 (active).

Turning to `O=C(COc1ccc([N+](=O)[O-])cc1Cl)Nc1ccc2[nH]c(=O)[nH]c2c1`, the fluorescence intensity was 4100.

`CN(C)CCNC(=O)Nc1cccc(Cl)c1Cl`: the fluorescence intensity is 2400.

On to `C=CCn1c(C)cc(C2=NNC(=NCC)SC2)c1C`, for which the fluorescence intensity was 2100.

With `Cc1ccc(NS(=O)(=O)c2ccc(-c3coc(C)n3)cc2)c(C)c1`, the fluorescence intensity was 5350.

`O=c1onc(-c2c(F)cccc2F)n1-c1ccccc1Cl`: the fluorescence intensity is 4210.

For `CCCNC(=O)C1(C)CCCN(C(=O)c2oc3ccccc3c2C)C1` (stereo unspecified), the fluorescence intensity is 3630.

With `Clc1ccc(C[n+]2cc(-c3ccccc3)n3c2CCC3)cc1`, the fluorescence intensity is 3590.

In the case of `O=C(CNC(=O)c1ccccc1)NCC(=O)OCC(=O)c1ccccc1`, the fluorescence intensity was 5170.

With `COC(=O)[C@]12CCCCC=C1N(Cc1ccccc1)C(=O)[C@H](CC(=O)NCc1ccc(C)o1)C2`, the fluorescence intensity was 5960.

As to `COc1ccc(CNC(=O)c2ccc(-c3cccnc3)c3ccoc23)cc1OC`, the fluorescence intensity is 3080.

As for `O=C(Nc1ccc(N2CCN(C(=O)C3CC3)CC2)cc1)c1cccs1`, the fluorescence intensity was 2520.

Regarding `O=C(CSc1nc2ccccc2o1)N1c2ccccc2Sc2ccc(Cl)cc21`, the fluorescence intensity was 22300 (active).

`Cc1ccnc(SCCn2c(Br)nc3c2c(=O)[nH]c(=O)n3C)n1`: the fluorescence intensity was 2110.

For `CC(=O)NC(C)(C)C1CC=C(C)/C(=N\O)C1` (stereo unspecified), the fluorescence intensity is 17100 (active).

In the case of `Cc1ccc(-c2cnc(C(O)c3cccc(C)c3C)[nH]2)cc1` (stereo unspecified), the fluorescence intensity was 3860.

Consider `c1ccc2[nH]c(-c3nc4ccccc4[nH]3)nc2c1`, for which the fluorescence intensity is 16500 (active).

Regarding `COc1ccc(C(=O)CCC(=O)Nc2cccnc2)c(OC)c1`, the fluorescence intensity is 5960.

On to `Clc1ccc(C2=CSC3=Nc4cccc5cccc(c45)N23)cc1`, for which the fluorescence intensity was 21800 (active).

For `CCCNC(=O)CSc1nc(Cc2ccccc2)nc2ccccc12`, the fluorescence intensity is 2990.

Consider `O=C(c1ccc(F)cc1)N1CCCC(c2nc(-c3cccs3)no2)C1` (stereo unspecified), for which the fluorescence intensity was 4320.

For `Fc1ccc(N2N=C(c3cccs3)CC2c2ccco2)c(F)c1` (stereo unspecified), the fluorescence intensity is 20900 (active).

For the molecule `CCOc1ccc(-c2cn(S(=O)(=O)c3cccc4nsnc34)nc2N)cc1`, the fluorescence intensity is 4610.

On to `Cc1cccc2cc(CN(C(=O)c3cccs3)c3ccccc3)c(=O)[nH]c12`, for which the fluorescence intensity was 2690.

With `CCN(CC)CCNC(=O)c1ccc(NC(=O)c2cc(-c3ccncc3)nc3ccccc23)cc1`, the fluorescence intensity was 5900.

Consider `FC(F)(F)c1nnc2c3ccccc3c(Cl)nn12`, for which the fluorescence intensity was 3190.

On to `COCCNc1nc(NCc2ccc(NC(C)=O)cc2)c2sccc2n1`, for which the fluorescence intensity was 3410.

In the case of `COc1cccc(N(CC(=O)NC2CCCC2)C(=O)Cn2nnc(-c3ccc(C)cc3)n2)c1`, the fluorescence intensity was 20000 (active).

Regarding `Cc1ccc(NC(=O)CSc2nnc(-c3cnccn3)n2Cc2ccco2)cc1C`, the fluorescence intensity was 3350.

Turning to `CSc1ccc(/C=N/NC(=O)c2cccc(Cl)c2)cc1`, the fluorescence intensity was 2570.

Regarding `CC1CCN(S(=O)(=O)c2ccc(S(=O)(=O)NCc3cccnc3)cc2)CC1`, the fluorescence intensity is 4180.

On to `O=C(Cc1csc(Nc2nc(=S)[nH]c3ccccc23)n1)NCCCN1CCN(c2cccc(Cl)c2)CC1`, for which the fluorescence intensity was 4240.

On to `O=C(O)CCC(=O)N(Cc1cccs1)Cc1cccs1`, for which the fluorescence intensity is 9340.

`CC(C)CN(C(=O)Cn1c(=O)cnc2ccccc21)C1CCS(=O)(=O)C1` (stereo unspecified): the fluorescence intensity was 7550.

In the case of `Cc1nc(N)[nH]c(=O)c1Oc1cccc(C(F)(F)F)c1`, the fluorescence intensity is 6010.

Turning to `Cc1ccc(-c2nn(-c3ccccc3)cc2C(=O)NCCCN2CCCC2=O)cc1`, the fluorescence intensity was 4630.

`CC(C)NC(=O)C(=O)NCCN1CCN(S(=O)(=O)c2ccc(Cl)cc2)CC1`: the fluorescence intensity was 10600.

For the molecule `Cc1nc2c(OCC(=O)C(C)(C)C)cccn2c1N(C)Cc1cccs1`, the fluorescence intensity is 2880.

Regarding `CCCC1NC(=O)NC(C)=C1C(=O)OCC` (stereo unspecified), the fluorescence intensity is 20200 (active).
